# Experimental data published in PubChem BioAssay (Tox21).
# Records with an inconclusive call do not appear. Activity calls are given as the source filed them. Calls follow the shape of the dose curve; as a rule, active = well fitted curve in the direction sought with a large enough effect in the repeat runs; inconclusive = weak or mixed curves; inactive = no such curve, though single readings can be large; an effect the other way counts as inactive or inconclusive.
# Test: A CellTox Green Cytotoxicity Assay to monitor cytotoxicity in HEK293 cells - 24 hour (AID 1224875); also: nearly all actives have a fitted effect of over 45% in size
# Settings: CellTox Green fluorescence; series mostly up to 76.8 µM; activity change: at the top concentration
# Procedure, shortened: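 Cells (HEK293, 600/well) and dye reagent are dispensed together. After 5 h at 37 C, 23 nL compound is pinned in. Plates stay at 37 C for 40 h with fluorescence read at 0h, 8h, 16h, 24h, 32h and 40h.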
# % is scaled to controls: 0 for no effect and ±100 for the full control effect; potency is read from the fitted curve at half-maximal effect.
SMILES,activity change,Potency
N#Cc1c(-c2ccc(Cl)cc2)[nH]c(C(F)(F)F)c1Br,11.4% (inactive),
CCCOCC(=Nc1ccc(Cl)cc1C(F)(F)F)n1ccnc1,,48.9 µM (active)
O=C(O)C1C2CCC(O2)C1C(=O)O (stereo unspecified),,inactive
CCCCCCCCc1ccc(O)cc1,,17.5 µM (active)

# Test: A CellTox Green Cytotoxicity Assay to monitor cytotoxicity in HepG2 cells - 16 hour (AID 1224876); also: nearly all actives have a fitted effect of over 45% in size
# Settings: CellTox Green fluorescence; series mostly up to 76.8 µM; cytotoxicity increase: at the top concentration
# Procedure, shortened: (§1)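 Cells and non-lytic dye reagent are dispensed together (600 HepG2 cells/well) and incubated 5 h before DMSO compound transfer. Kinetic fluorescence is then recorded in the same wells during 40 h at 37 C.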
SMILES,cytotoxicity increase,Potency
Cc1cc(C(F)(C(F)(F)F)C(F)(F)F)ccc1NC(=O)c1cccc(I)c1C(=O)NC(C)(C)CS(C)(=O)=O,-13% [at 35.3 µM] (inactive),
O=C(O)COc1nc(Cl)c(Cl)cc1Cl,,12.6 µM (active)
ClC(Cl)=C(c1ccc(Cl)cc1)c1ccc(Cl)cc1,,inactive
CCCCCCCCCCCCCCC(Br)C(=O)O (stereo unspecified),1.6% (inactive),
O=c1oc2ccccc2c(O)c1Cc1c(O)c2ccccc2oc1=O,-3.78% [at 35.3 µM] (inactive),
ClCc1ccc(Cl)cc1Cl,0.66% (inactive),
O=C(CCl)C(Cl)Cl,-2.4% (inactive),
O=c1c(C2CC(c3ccc(-c4ccc(Br)cc4)cc3)Cc3ccccc32)c(O)sc2ccccc12 (stereo unspecified),-5.6% [at 35.3 µM] (inactive),
CC(=[OH+])/C=C(/C)[O-].CC(=[OH+])/C=C(\C)[O-].CC(=[OH+])/C=C(\C)[O-].[Al],-13.1% (inactive),
Clc1ccc(-c2ccc(Cl)c(Cl)c2Cl)c(Cl)c1Cl,-2.52% (inactive),
CCC(C)c1cc([N+](=O)[O-])cc([N+](=O)[O-])c1OC(=O)C=C(C)C (stereo unspecified),-5.44% (inactive),
Nc1ccc(Cc2ccc(N)c(Cl)c2)cc1Cl,-21.1% (inactive),
CC(c1ccc(O)cc1)c1ccc(O)cc1,0.541% (inactive),
CC(C)(C)c1ccc(CSc2cnn(C(C)(C)C)c(=O)c2Cl)cc1,1.63% (inactive),
COP(=S)(OC)Oc1cc(Cl)c(Br)cc1Cl,0.58% (inactive),
CCOP(=S)(OCC)SCCS(=O)(=O)CC,16.6% (inactive),
CS(=O)(=O)c1ccc(C(=O)C2C(=O)CCCC2=O)c([N+](=O)[O-])c1,,44.4 µM (active)
CC[C@H]1C[C@@H]2C[C@H]3c4[nH]c5ccc(OC)cc5c4CCN(C2)[C@@H]13,10.3% (inactive),
NC(=O)c1ccc(N)nc1,-0.849% (inactive),
CN(C)[C@@H]1C(=O)C(C(N)=O)=C(O)[C@@]2(O)C(=O)C3=C(O)c4c(O)ccc(Cl)c4[C@@](C)(O)[C@H]3C[C@@H]12,-7.76% (inactive),
N#Cc1c(-c2ccc(Cl)cc2)[nH]c(C(F)(F)F)c1Br,-10.8% (inactive),
O=C(O)C1C2CCC(O2)C1C(=O)O (stereo unspecified),,inactive
CCCCCCCCc1ccc(O)cc1,,38 µM (active)

# Test: qHTS RealTime-Glo MT Cell Viability Assay in HepG2 cells - 32 hour (AID 1224877); also: nearly all actives have a fitted effect of over 55% in size
# Settings: RealTime-Glo luminescence; series mostly up to 76.8 µM; activity change, negative = cytotoxic: at the top concentration
# Procedure, shortened: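 HepG2 suspension premixed with RealTime-Glo reagents is plated at 600 cells per well and left 5 h at 37 C/5% CO2. Compounds in DMSO then go in, and bioluminescence reflecting viable cell number is recorded over 40 h.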
SMILES,"activity change, negative = cytotoxic",Potency
Cc1cc(C(F)(C(F)(F)F)C(F)(F)F)ccc1NC(=O)c1cccc(I)c1C(=O)NC(C)(C)CS(C)(=O)=O,-10% [at 35.3 µM] (inactive),
O=C(O)COc1nc(Cl)c(Cl)cc1Cl,4.27% (inactive),
ClC(Cl)=C(c1ccc(Cl)cc1)c1ccc(Cl)cc1,,inactive
CCN(CC)C(=S)[S-].CCN(CC)C(=S)[S-].[Zn+2],,13.7 µM (active)
CCCCCCCCCCCCCCC(Br)C(=O)O (stereo unspecified),-24.7% (inactive),
O=c1oc2ccccc2c(O)c1Cc1c(O)c2ccccc2oc1=O,-8.76% [at 35.3 µM] (inactive),
ClCc1ccc(Cl)cc1Cl,-0.214% (inactive),
CC(=[OH+])/C=C(/C)[O-].CC(=[OH+])/C=C(\C)[O-].CC(=[OH+])/C=C(\C)[O-].[Al],10.1% (inactive),
Clc1ccc(-c2ccc(Cl)c(Cl)c2Cl)c(Cl)c1Cl,2.53% (inactive),
CCC(C)c1cc([N+](=O)[O-])cc([N+](=O)[O-])c1OC(=O)C=C(C)C (stereo unspecified),,49 µM (active)
S=C(SSC(=S)N1CCCCC1)N1CCCCC1,,0.213 µM (active)
C=CCC1=C(C)C(OC(=O)C2C(C=C(C)C)C2(C)C)CC1=O (stereo unspecified),-14.7% (inactive),
Nc1c(Oc2ccccc2)cc(O)c2c1C(=O)c1ccccc1C2=O,-0.398% [at 35.3 µM] (inactive),
CC(c1ccc(O)cc1)c1ccc(O)cc1,,inactive
CC(C)(C)c1ccc(CSc2cnn(C(C)(C)C)c(=O)c2Cl)cc1,-24% (inactive),
CC(C)[C@H](C(=O)OC(C#N)c1cccc(Oc2ccccc2)c1)c1ccc(OC(F)F)cc1 (stereo partly specified),-7.95% (inactive),
COP(=S)(OC)Oc1cc(Cl)c(Br)cc1Cl,-3.91% (inactive),
CCOP(=S)(OCC)SCCS(=O)(=O)CC,-2.01% (inactive),
CS(=O)(=O)c1ccc(C(=O)C2C(=O)CCCC2=O)c([N+](=O)[O-])c1,-9.91% (inactive),
CC[C@H]1C[C@@H]2C[C@H]3c4[nH]c5ccc(OC)cc5c4CCN(C2)[C@@H]13,-17.5% (inactive),
Nc1ccc(Sc2ccc(N)cc2)cc1,11.1% (inactive),
NC(=O)c1ccc(N)nc1,-4.01% (inactive),
CN(C)[C@@H]1C(=O)C(C(N)=O)=C(O)[C@@]2(O)C(=O)C3=C(O)c4c(O)ccc(Cl)c4[C@@](C)(O)[C@H]3C[C@@H]12,-8.97% (inactive),
O=C1c2ccccc2C(=O)C1C(=O)C(c1ccccc1)c1ccc(Cl)cc1 (stereo unspecified),-18.5% (inactive),
O=C(O)C1C2CCC(O2)C1C(=O)O (stereo unspecified),,inactive

# Test: A CellTox Green Cytotoxicity Assay to monitor cytotoxicity in HepG2 cells - 24 hour (AID 1224878); also: nearly all actives have a fitted effect of over 45% in size
# Settings: CellTox Green fluorescence; series mostly up to 76.8 µM; cytotoxicity: at the top concentration
# Procedure, shortened: as §1
SMILES,cytotoxicity,Potency
Cc1cc(C(F)(C(F)(F)F)C(F)(F)F)ccc1NC(=O)c1cccc(I)c1C(=O)NC(C)(C)CS(C)(=O)=O,-12.2% [at 35.3 µM] (inactive),
ClC(Cl)=C(c1ccc(Cl)cc1)c1ccc(Cl)cc1,21.5% (inactive),
O=c1oc2ccccc2c(O)c1Cc1c(O)c2ccccc2oc1=O,-10.1% [at 35.3 µM] (inactive),
ClCc1ccc(Cl)cc1Cl,2.52% (inactive),
O=c1c(C2CC(c3ccc(-c4ccc(Br)cc4)cc3)Cc3ccccc32)c(O)sc2ccccc12 (stereo unspecified),-8.34% [at 35.3 µM] (inactive),
CC(=[OH+])/C=C(/C)[O-].CC(=[OH+])/C=C(\C)[O-].CC(=[OH+])/C=C(\C)[O-].[Al],-13.6% (inactive),
Clc1ccc(-c2ccc(Cl)c(Cl)c2Cl)c(Cl)c1Cl,1.85% (inactive),
CCC(C)c1cc([N+](=O)[O-])cc([N+](=O)[O-])c1OC(=O)C=C(C)C (stereo unspecified),17.1% (inactive),
Nc1c(Oc2ccccc2)cc(O)c2c1C(=O)c1ccccc1C2=O,-6.38% [at 35.3 µM] (inactive),
CC(C)(C)c1ccc(CSc2cnn(C(C)(C)C)c(=O)c2Cl)cc1,21.9% (inactive),
COP(=S)(OC)Oc1cc(Cl)c(Br)cc1Cl,-0.629% (inactive),
CCOP(=S)(OCC)SCCS(=O)(=O)CC,17.9% (inactive),
CS(=O)(=O)c1ccc(C(=O)C2C(=O)CCCC2=O)c([N+](=O)[O-])c1,,39.6 µM (active)
CC[C@H]1C[C@@H]2C[C@H]3c4[nH]c5ccc(OC)cc5c4CCN(C2)[C@@H]13,,54 µM (active)
NC(=O)c1ccc(N)nc1,-0.253% (inactive),
CN(C)[C@@H]1C(=O)C(C(N)=O)=C(O)[C@@]2(O)C(=O)C3=C(O)c4c(O)ccc(Cl)c4[C@@](C)(O)[C@H]3C[C@@H]12,-4.66% (inactive),
O=C1c2ccccc2C(=O)C1C(=O)C(c1ccccc1)c1ccc(Cl)cc1 (stereo unspecified),,54.9 µM (active)
O=C(O)C1C2CCC(O2)C1C(=O)O (stereo unspecified),,inactive
CCCCCCCCc1ccc(O)cc1,,19.6 µM (active)
